Test results: PubChem BioAssay AID602385 (Sanford-Burnham Center for Chemical Genomics, 2012)
Hit rate of the full screen: of about 2,300 compounds, about 180 (7.8%) were called active. The full list was thinned out, with actives kept by preference. A number with no mark means an inactive call.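 The calls were made as follows: active = average inhibition of at least 30% in the single-concentration confirmation test; inactive = the rest.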

Each compound was assayed against DNA (cytosine-5)-methyltransferase 1 (Homo sapiens) (UniProt P26358) (assay: inhibition of human DNMT1, hit confirmation – biochemical, molecular beacon, fluorescence, single concentration (AID 602385)). Settings: DNMT1 molecular beacon HinP1I cleavage, at 10 µM, stronger effect = higher value.
DNA (cytosine-5)-methyltransferase 1 (Homo sapiens), sequence (P26358 504-1616 limits assumed): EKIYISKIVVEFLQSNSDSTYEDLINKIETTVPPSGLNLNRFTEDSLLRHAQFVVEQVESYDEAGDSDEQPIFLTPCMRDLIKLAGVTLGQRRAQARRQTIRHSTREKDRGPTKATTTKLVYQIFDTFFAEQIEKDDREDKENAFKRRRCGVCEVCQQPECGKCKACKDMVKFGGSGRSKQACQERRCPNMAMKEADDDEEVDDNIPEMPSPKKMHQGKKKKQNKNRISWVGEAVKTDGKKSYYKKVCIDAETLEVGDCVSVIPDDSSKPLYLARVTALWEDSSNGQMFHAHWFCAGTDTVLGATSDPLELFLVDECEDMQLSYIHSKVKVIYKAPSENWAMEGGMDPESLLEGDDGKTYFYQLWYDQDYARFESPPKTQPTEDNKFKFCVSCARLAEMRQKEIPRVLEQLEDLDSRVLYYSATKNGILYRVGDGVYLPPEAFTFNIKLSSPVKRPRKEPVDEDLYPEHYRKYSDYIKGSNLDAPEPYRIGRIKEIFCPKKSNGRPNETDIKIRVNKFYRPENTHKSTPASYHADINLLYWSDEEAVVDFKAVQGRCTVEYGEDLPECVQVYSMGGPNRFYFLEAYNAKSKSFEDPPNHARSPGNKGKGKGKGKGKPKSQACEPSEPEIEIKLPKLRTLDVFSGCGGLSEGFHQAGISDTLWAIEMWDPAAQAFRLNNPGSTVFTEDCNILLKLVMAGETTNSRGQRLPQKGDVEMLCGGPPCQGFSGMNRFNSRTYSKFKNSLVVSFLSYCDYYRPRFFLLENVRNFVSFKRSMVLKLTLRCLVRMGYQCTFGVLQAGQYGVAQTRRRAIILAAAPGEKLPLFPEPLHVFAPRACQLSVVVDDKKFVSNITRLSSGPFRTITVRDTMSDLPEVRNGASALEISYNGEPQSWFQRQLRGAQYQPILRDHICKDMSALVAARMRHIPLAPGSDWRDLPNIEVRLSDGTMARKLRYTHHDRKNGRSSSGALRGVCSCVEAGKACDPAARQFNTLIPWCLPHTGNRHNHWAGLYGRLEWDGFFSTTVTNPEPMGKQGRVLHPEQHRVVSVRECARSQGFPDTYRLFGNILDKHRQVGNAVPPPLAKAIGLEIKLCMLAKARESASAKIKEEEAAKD

SMILES	inhibition
O=C1NC(=O)N(Cc2ccco2)C(=O)/C1=C\c1ccc(-c2ccc(F)cc2)o1	8.93%
Cc1c(C(=O)O)cccc1-n1c(C)cc(/C=C2\C(=O)NC(=O)N(c3ccc4c(c3)OCO4)C2=O)c1C	35.1% (active)
CC1=C(C(=O)Nc2ccccc2)SCCO1	6.68%
